Active and inactive are the calls of the source. Rule for the calls: active = hit-call score of the fitted dose curve at least 0.9, where 1 is the maximum; inactive = score below 0.9.
Each molecule was assayed on Cyclin Dependent Kinase Inhibitor 1A (CDKN1A), CDKN1A (gene 1026) (assay: LTEA_HepaRG_CDKN1A: Life Technologies and Expression Analysis (LTEA) Assay for Cyclin Dependent Kinase Inhibitor 1A (CDKN1A) using HepaRG (AID 2283450)). Conditions: mRNA level, 48 h; actives raise or lower the signal.
Experimental: LTEA_HepaRG is a cell based, multiplexed-readout assay that uses HepaRG, a human liver cell line, with measurements taken at 48 hours after chemical dosing on a 96-well plate.LTEA_HepaRG_CDKN1A is one of 102 assay component(s) measured in the LTEA HepaRG cell culture assay. It is a marker of Cell proliferation, survival, death.Data from the assay component LTEA_HepaRG_CDKN1A was analyzed into 1 endpoint. This assay endpoint, LTEA_HepaRG_CDKN1A, was analyzed with bidirectional fitting relative to DMSO as the negative control and baseline of activity. Using a type of inducible reporter, measures of mRNA induction for gain or loss-of-signal activity can be used to understand regulation of transcription factor activity. To generalize the intended target to other relatable targets, this assay endpoint is annotated to the cell cycle intended target family, where the subfamily is Cell proliferation, survival, death.
A total of 1060 chemcials from the ToxCast library were tested in eight-point concentration-response experiments. Cell culture and cytotoxicity assays were conducted at Thermo Fisher Scientific's Custom Services facility (Madison, WI). A single lot of human HepaRG cells (Thermo Fisher Scientific, Frederick, MD) was used for the cell culture experiments. 96-well format collagen type I coated plates of human HepaRG cells were prepared using established methods. Briefly, cryopreserved HepaRG cells were thawed, plated at a density of approximately 100,000 cells/well in HepaRG Thaw, Plate, and General Purpose media (HPRG770, Thermo Fisher Scientific), and incubated for 48 hours. 0.5% DMSO was selected as vehicle control to balance the requisite need of DMSO in HepaRG cultures to maintain differentiation (for example, baseline metabolism, proportions of hepatocytes vs. cholangiocytes), while enabling further hepatic receptor pathway activation (for example, PXR and CAR) in response to chemical exposure. 48 hours after plating, the culture medium was replaced with HepaRG Serum-Free Incudtion Media. Cells were exposed to each test chemical in duplicate and maintained in CO2 incubators for another 48 hours. Chemical plates were thawed to room temperature and 200x concentrations of treatment groups were prepared. 8-point conentration-reponse curves were made with the highest exposure at 100 uM, followed by half-log dilutions, all in 0.5% DMSO. Each test plate contained variouse controls, induction positive controls (1mM phenobarbital), cytotoxicity positive controls ([…] aflatoxin B1), vehicle controls (0.5% DMSO), and total lysis controls (0.5% DMSO). Cell morphology images were taken using an Essen IncuCyte FLR automated microscope, with six 96-well plates imaged in about 24 minutes. Images were captured and exported and JPEG files. Spent culture media was transfered to black-well plates for the LDH assay, and remaining media was sorted at -80 C for later use. Cells were treated with RLT buffer and frozen until shipped for gene expression analysis. Total RNA was isolated from the cell suspension in 75 uL of Buffer RLT (Qiagen, Germantown, MD 20874) by Quintiles/Expression Analysis (Durham, NC) using a custom isolation procedure. Total RNA from each plate well was transferred to a preamplification plate. Fluidigm's 96.96 Dynamic ArrayTM (Fluidigm, Amsterdam, the Netherlands) technology was used for gene expression analyses by quantitative reverse transcription polymerase chain reaction (qRT-PCR, performed by Quintiles/Expression Analysis, Durham, NC)89. Standard TaqManTM Assays (Applied Biosystems/ThermoFisher Scientific, Foster City, CA) were used to assess the expression of 93 genes selected based on their selectivity and sensitivity to important hepatic receptors known to be modulated by environmental chemicals; importance in human hepatocyte functionality; and hepatotoxicity. […]

| SMILES | outcome | AC50 |
| --- | --- | --- |
| O=C(O)c1cccc(C[C@@H]2COc3ccc(OCc4nc5cc(F)ccc5s4)cc3[C@@H]2O)c1 | inactive | – |
| COCc1nnc(-c2ccc[n+]([O-])c2)n1-c1c(Cl)c(Cl)cc2[nH]c(=O)c(=O)[nH]c12 | inactive | – |
| CCCc1ccccc1 | inactive | – |
| c1ccc2ncccc2c1 | inactive | – |
| OC[C@H]1O[C@@H]2O[C@H]3[C@H](O)[C@@H](O)[C@@H](O[C@H]4[C@H](O)[C@@H](O)[C@@H](O[C@H]5[C@H](O)[C@@H](O)[C@@H](O[C@H]6[C@H](O)[C@@H](O)[C@@H](O[C@H]7[C@H](O)[C@@H](O)[C@@H](O[C@H]1[C@H](O)[C@H]2O)O[C@@H]7CO)O[C@@H]6CO)O[C@@H]5CO)O[C@@H]4CO)O[C@@H]3CO | inactive | – |
| COS(C)(=O)=O | inactive | – |
| Cn1c(=O)c2[nH]cnc2n(C)c1=O | inactive | – |
| CCCOc1ccc(S(=O)(=O)N2CCN(CC)CC2)cc1-c1nc2c(CC)n(Cc3ccccn3)nc2c(=O)[nH]1 | inactive | – |
| CCCCCCCCCCCCCCO | inactive | – |
| Cc1ccc(S(=O)(=O)NC(=O)NN2CCCCCC2)cc1 | inactive | – |
| OCCOCCOCCO | inactive | – |
| CCCCN1C(=O)[C@@H]([C@H](O)C2CCCCC2)NC(=O)C12CCN(Cc1ccc(Oc3ccc(C(=O)O)cc3)cc1)CC2 | inactive | – |
| O=c1[nH]cnc2c1ncn2[C@H]1CC[C@@H](CO)O1 | inactive | – |
| Nc1ccn([C@@H]2O[C@H](CO)[C@@H](O)[C@@H]2O)c(=O)n1 | inactive | – |
| CC(C)CCCCCCOC(=O)C1CCCCC1C(=O)OCCCCCCC(C)C (stereo not given) | inactive | – |
| CCN(CC)C(=S)SSC(=S)N(CC)CC | inactive | – |
| CC1(C)C(=O)N(Cl)C(=O)N1Cl | inactive | – |
| CCCCCCCCCCCCCCCCOS(=O)(=O)O | inactive | – |
| CC(C)C(=O)Nc1ccc([N+](=O)[O-])c(C(F)(F)F)c1 | – | 50 µM (active) |
| CCCCCCCCN(C)C | inactive | – |

| SMILES | outcome | AC50 |
| --- | --- | --- |
| c1ccc2c(c1)-c1cccc3c1c-2cc1ccccc13 | inactive | – |
| CCCCCCCC/C=C\CCCCCCCC(=O)OC[C@@H](O)[C@H]1OC[C@H](O)[C@H]1O | inactive | – |
| NC(=O)N(O)[C@@H]1COc2cc(OCc3ccccc3)ccc21 | inactive | – |
| OCC(CO)(CO)CO | inactive | – |
| C=CN1CCCC1=O | inactive | – |
| COc1cc2c(c(OC)c1OC)-c1ccc(OC)c(=O)cc1[C@@H](NC(C)=O)CC2 | inactive | – |
| c1ccc(C(O[C@@H]2CCCN(CCc3ccc4c(c3)OCO4)C2)c2ccccc2)cc1 | – | 77.7 µM (active) |
| CCn1nc(C)c2c1C(=O)NCC(c1ccc(O)cc1)=N2 | inactive | – |
| OC(Cn1cncn1)(Cn1cncn1)c1ccc(F)cc1F | inactive | – |
| Cc1nc(-c2ccccn2)ncc1C(=O)Nn1cc(C)c2cc(F)ccc21 | inactive | – |
| O=C1CN(N=Cc2ccc([N+](=O)[O-])o2)C(=O)N1 | – | 81.5 µM (active) |
| Cc1ncc([C@@H](CCCCCCc2ccc3c(n2)NCCC3)CC(=O)O)cn1 | inactive | – |
| CC(C)c1nnc2ccc(-c3ocnc3-c3cc(F)ccc3F)cn12 | inactive | – |
| Cc1nccn1-c1ccc(Sc2cccc(C3(C(N)=O)CCOCC3)c2)cc1 | – | 12.3 µM (active) |
| CCOc1ccc2[nH]cc(C(=O)NCc3ccccc3)c(=O)c2n1 | inactive | – |
| CCCCCCCC1CCC(=O)O1 (stereo not given) | inactive | – |
| CCCCC(CC)C(=O)OCCOCCOCCOC(=O)C(CC)CCCC (stereo not given) | inactive | – |
| O=C(O)c1ccc2c(c1)nc(C(=O)NC1CCN(C3CC3)CC1)n2Cc1cc(-c2ccc(Cl)s2)on1 | inactive | – |
| CCOC(N)=O | inactive | – |
| CCCCOC(=O)c1ccccc1 | inactive | – |

Source: PubChem BioAssay (EPA / NIEHS)
